Reference: PubChem BioAssay AID1159580 (chemical genetic matrix, 2015)
In all, about 5,500 compounds went through this assay and about 2,000 (36%) were called active. About 18% were inconclusive and are not listed. Cut-off read from the data, not from the text of the source: active = normalized growth mostly below about 0.91 (no sharp cut-off); inconclusive = no clear call, values can overlap the other calls; inactive = mostly above about 0.92. The list shows a part of the results.

Assay: chemical genetic growth profiling, strain panel (AID 1159580);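 note: tested at 20 µM; growth read once vehicle control cultures reached saturation at 30 °C; 1 = growth at the plate median or of vehicle wells; lower values mean less growth of the strain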
Conditions: S. cerevisiae deletion strains, growth OD
[1] = locus YPL055C, strain LGE1, hits give low values
[2] = locus YPL241C, strain CIN2, hits give low values

Measured: normalized growth

CC(C)NC(C)Cc1ccc(I)cc1 (stereo not given)
inactive: locus YAL013W, strain DEP1, hits give low values 0.999 | locus YAL040C, strain CLN3, hits give low values 1.01 | locus YCL061C, strain MRC1 (second series), hits give low values 1.01 | locus YDR150W, strain NUM1, hits give low values 1.01 | locus YDR363W, strain ESC2, hits give low values 0.995 | locus YER002W, strain NOP16, hits give low values 1 | locus YNL175C, strain NOP13, hits give low values 1.01 | locus YNL197C, strain WHI3, hits give low values 1.01 | locus YNL224C, strain SQS1, hits give low values 1 | locus YNL322C, strain KRE1, hits give low values 1 | locus YOR083W, strain WHI5 (second series), hits give low values 0.998 | [1] 0.991 | [2] 1.02

COC(=O)CC1C(C)(C)C(=O)C2CC3(O)C4=CC(=O)OC(c5ccoc5)C4(C)CCC3C1(C)C2=O (stereo not given)
inactive: locus YBR021W, strain FUR4, hits give low values 1 | locus YBR229C, strain ROT2, hits give low values 1 | locus YCL029C, strain bik1, hits give low values 0.983 | locus YDL035C, strain GPR1, hits give low values 1.01 | locus YDL074C, strain BRE1, hits give low values 1 | locus YDL101C, strain DUN1, hits give low values 1 | locus YDL185W, strain tfp1, hits give low values 0.981 | locus YDL192W, strain arf1, hits give low values 0.99 | locus YDR101C, strain arx1, hits give low values 0.997 | locus YDR162C, strain NBP2, hits give low values 1.02 | locus YDR318W, strain mcm21, hits give low values 0.977 | locus YDR388W, hits give low values 0.982 | locus YDR502C, strain sam2, hits give low values 0.992 | locus YER110C, hits give low values 0.983 | locus YER155C, strain BEM2, hits give low values 1 | locus YER167W, strain BCK2, hits give low values 1.01 | locus YGL078C, strain dbp3, hits give low values 0.982 | locus YGL086W, strain mad1, hits give low values 0.993 | locus YGL248W, strain PDE1, hits give low values 1 | locus YGR135W, strain pre9, hits give low values 0.985 | locus YGR252W, strain gcn5, hits give low values 0.906 | locus YHR030C, strain SLT2, hits give low values 1.01 | locus YHR079C, strain IRE1 (second series), hits give low values 0.977 | locus YHR094C, strain hxt1, hits give low values 0.985 | locus YHR129C, strain ARP1, hits give low values 1 | locus YHR200W, strain rpn10, hits give low values 0.986 | locus YIL066C, strain RNR3, hits give low values 1.01 | locus YIL073C, strain SPO22, hits give low values 1.03 | locus YIL125W, strain kgd1, hits give low values 0.984 | locus YIR030C, strain dcg1, hits give low values 0.989 | locus YJL095W, strain BCK1, hits give low values 1.02 | locus YJL134W, strain LCB3, hits give low values 1 | locus YJL168C, strain set2, hits give low values 0.982 | locus YJL187C, strain SWE1 (second series), hits give low values 1 | locus YJR043C, strain POL32, hits give low values 0.997 | locus YKL009W, strain mrt4, hits give low values 0.989 | locus YKL068W, hits give low values 0.993 | locus YKL085W, strain MDH1 (second series), hits give low values 0.991 | locus YKL085W, strain MDH1, hits give low values 0.991 | locus YKR001C, strain vps1, hits give low values 0.97 | locus YLR039C, strain RIC1, hits give low values 1.05 | locus YLR058C, strain SHM2, hits give low values 1 | locus YLR102C, strain apc9, hits give low values 0.988 | locus YLR262C, strain YPT6, hits give low values 1.13 | locus YLR268W, strain sec22, hits give low values 0.977 | locus YLR342W, strain FKS1 (second series), hits give low values 0.992 | locus YLR371W, strain rom2, hits give low values 0.986 | locus YLR418C, strain cdc73, hits give low values 0.966 | locus YML016C, strain PPZ1, hits give low values 1 | locus YML032C, strain rad52, hits give low values 0.982 | locus YML124C, strain tub3, hits give low values 0.988 | locus YMR078C, strain ctf18, hits give low values 0.991 | locus YMR223W, strain ubp8, hits give low values 0.992 | locus YMR307W, strain GAS1, hits give low values 0.985 | locus YNL067W, strain RPL9B, hits give low values 1.01 | locus YNL128W, strain TEP1, hits give low values 1.01 | locus YNL233W, strain BNI4, hits give low values 1.01 | locus YNL250W, strain rad50, hits give low values 0.986 | locus YNL271C, strain bni1, hits give low values 0.979 | locus YNL298W, strain CLA4, hits give low values 0.982 | locus YNL307C, strain MCK1, hits give low values 0.986 | locus YNR052C, strain pop2, hits give low values 0.978 | locus YOL012C, strain htz1 1.11 | locus YOL147C, strain pex11, hits give low values 0.983 | locus YOR061W, strain CKA2, hits give low values 1.01 | locus YOR069W, strain VPS5, hits give low values 1 | locus YOR136W, strain idh2, hits give low values 0.978 | locus YOR144C, strain elg1, hits give low values 0.985 | locus YOR184W, strain ser1, hits give low values 0.992 | locus YOR316C, strain cot1, hits give low values 0.991 | [1] 0.994 | [2] 1 | locus YPR119W, strain clb2, hits give low values 0.999 | locus YPR141C, strain kar3, hits give low values 0.99 | locus YPR163C, strain tif3, hits give low values 0.982 | locus YPR167C, strain met16, hits give low values 0.985 | strain wtn01, hits give low values 0.99
